# Laboratory results published in PubChem BioAssay (NCATS).
# Results filed as inconclusive are left out. Calls of active or inactive are those of the source. Calls follow the shape of the dose curve; as a rule, active = well fitted inhibition curve with a large enough effect in the repeat runs; inconclusive = weak or mixed curves; inactive = no such curve, though single readings can be large or run the other way.
# Target: Cytochrome P450 2C9 (Homo sapiens) (UniProt P11712)
# Experiment: Cytochrome P450 family 2 subfamily C member 9 (CYP2C9) small molecule antagonists: luciferase biochemical (cell-free) qHTS assay (AID 1645842); also: nearly all actives have a fitted effect of over 55% in size
# Conditions: P450-Glo CYP2C9 enzyme assay, luciferin luminescence; series mostly up to 57.4 µM
# Outline: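 Luminescence, after 20 min with luciferin detection reagent, reflected CYP2C9 turnover during a 1 h NADPH-driven reaction at 37C. Enzyme-substrate mix contained 0.4% bovine serum albumin and was preincubated with compound 10 min at room temperature.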
# Potency is read from the fitted curve at half-maximal effect.
# Sequence of Cytochrome P450 2C9 (Homo sapiens) (P11712 whole entry, looked up): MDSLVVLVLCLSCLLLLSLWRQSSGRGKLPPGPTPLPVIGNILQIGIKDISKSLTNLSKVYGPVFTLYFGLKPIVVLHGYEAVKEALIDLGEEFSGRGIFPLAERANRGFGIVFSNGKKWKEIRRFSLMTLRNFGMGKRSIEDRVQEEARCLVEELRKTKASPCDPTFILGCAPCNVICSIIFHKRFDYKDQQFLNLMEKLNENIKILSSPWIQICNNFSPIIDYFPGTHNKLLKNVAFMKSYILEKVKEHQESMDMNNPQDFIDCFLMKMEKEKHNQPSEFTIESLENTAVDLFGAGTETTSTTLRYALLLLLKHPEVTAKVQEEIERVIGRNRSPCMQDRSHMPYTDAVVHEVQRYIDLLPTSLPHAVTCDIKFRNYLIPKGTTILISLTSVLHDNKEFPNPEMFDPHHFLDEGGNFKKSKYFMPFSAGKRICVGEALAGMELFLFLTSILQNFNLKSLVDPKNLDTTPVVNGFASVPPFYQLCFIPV
row,SMILES,Potency
1,Cc1noc(-c2ccc(CSCCC(=O)O)cc2)c1NC(=O)OC(C)c1ccccc1Cl (centres undefined),12 µM (active)
2,CCCCCCCCCCCCCCCC(=O)OC[C@@H](NC(=O)C(Cl)Cl)[C@H](O)c1ccc([N+](=O)[O-])cc1,3.01 µM (active)
3,COc1ccc(C[C@@H](C)[C@@H](C)Cc2ccc(OC)c(OC)c2)cc1OC,3.01 µM (active)
4,Cc1ccccc1C(=O)Nc1ccc(C(=O)N2CCCC(O)c3cc(Cl)ccc32)c(C)c1 (centres undefined),27.5 µM (active)
5,Oc1cc2c(cc1O)C1c3ccc(O)c(O)c3OCC1(O)C2 (centres undefined),21.3 µM (active)
6,C=Cc1c(C)c2cc3nc(cc4[nH]c(cc5nc(cc1[nH]2)C(C)=C5CCC(=O)O)c(CCC(=O)OC)c4C)[C@@]1(C)C3=CC=C(C(=O)OC)[C@H]1C(=O)OC,26.8 µM (active)
7,Cc1ccc(-n2[nH]c(C)c(N=Nc3cccc(-c4cccc(C(=O)O)c4)c3O)c2=O)cc1C,inactive
8,Cc1cncc2cccc(S(=O)(=O)N3CCCN(C(=O)CN)C[C@@H]3C)c12,19 µM (active)
9,N[C@H]1CN(c2c(F)cc3c(=O)c(C(=O)O)cn(C4C[C@@H]4F)c3c2Cl)CC12CC2 (some centres undefined),inactive
10,Cn1cnc2c(F)c(Nc3ccc(Br)cc3F)c(C(=O)NOCCO)cc21,9.52 µM (active)
11,NC1=N[C@H]2[C@H](CS[C@H]2CCCCC(=O)O)N1,inactive
12,COc1ccc(S(=O)(=O)Nc2cccnc2Nc2ccc(O)cc2)cc1,8.49 µM (active)
13,CC(C)(N)c1ccc(-c2nc3ccccc3nc2-c2ccccc2)cc1,13.5 µM (active)
14,CCOC(=O)[C@@H](N)Cc1ccc(-c2cc(O[C@H](c3ccc(Cl)cc3-n3ccc(C)n3)C(F)(F)F)nc(N)n2)cc1,6.01 µM (active)
